Assay results from the supplement of paper PMC9694430.
Structures can show the parent of a compound that is named as a salt.

Tested on: LOC_OS01G48390-cb002
Assay: thermal shift delta Tm vs DMSO control; higher = stronger stabilization (binding)
Conditions: 12.5 µM; protein concentration 2 µM
In short: (§1)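 Purified, E. coli-expressed rice kinase domain constructs were tested by differential scanning fluorimetry in 96-well plates: 19.5 μl of 2 μM kinase in 100 mM potassium phosphate pH 7.5, 150 mM NaCl, 10% glycerol, 5 × SYPRO Orange, plus compound in DMSO. Fluorescence was read from 25°C to 95°C at 0.05°C/s. Melting temperatures came from Boltzmann fits, and the shift is the triplicate mean relative to protein with DMSO alone.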

| Structure (SMILES) | thermal shift delta Tm [°C] |
| --- | --- |
| COc1cc(C(=O)N2CCC(N3CCN(C)CC3)CC2)ccc1Nc1ncc2c(n1)N(C)c1ccccc1C(=O)N2C | 0.42 |
| Cc1nc(Nc2n[nH]c3c2CN(C(=O)N[C@H](CN(C)C)c2ccccc2)C3(C)C)c2sccc2n1 | 0.23 |
| CC(C)(C)c1cc(NC(=O)Nc2ccc(Oc3ccnc4[nH]c(=O)cnc34)cc2F)n(-c2ccccc2)n1 | 0.23 |
| CN1CC[C@H](c2c(O)cc(O)c3c(=O)cc(-c4ccccc4Cl)oc23)[C@H](O)C1 [Flavopiridol HCl] | 0.58 |
| CCC(=O)Nc1cccc(Oc2nc(Nc3ccc(N4CCN(C)CC4)cc3OC)ncc2Cl)c1 | 0.98 |
| N#CC(=C(/N)Sc1ccccc1N)/C(C#N)=C(\N)Sc1ccccc1N | 0.24 |
| Clc1ccc(C2(c3ccc(-c4cn[nH]c4)cc3)CCNCC2)cc1 | 0.45 |
| O=c1c(O)c(-c2cc(O)c(O)c(O)c2)oc2cc(O)cc(O)c12 [Myricetin] | 2.72 |
| CN1CCN(Cc2ccc(NC(=O)Nc3ccc(Oc4ccnc(N)n4)cc3)cc2C(F)(F)F)CC1 | 1.03 |
| CN1CCN(c2nc(C3=C(c4c[nH]c5ccccc45)C(=O)NC3=O)c3ccccc3n2)CC1 [Sotrastaurin] | 2.55 |
| O=C(c1ccc(/C=C/c2n[nH]c3ccccc23)cc1)N1CCNCC1 | 5.36 |
| N#CC1(c2ccc(NC(=O)c3cccnc3NCc3ccncc3)cc2)CCCC1 [Apatinib] | 0.55 |
| Cc1cc(O)c(-c2ccc([C@@H](C)CN)cc2)c2c1[nH]c(=O)c1sccc12 [OTS514 hydrochloride] | 1.38 |
| Oc1cc(O)cc(/C=C/c2ccc(O)c(O)c2)c1 [Piceatannol] | 1.02 |
| COc1cc(N2CCC(N(C)C)CC2)ccc1Nc1ncc(Cl)c(Nc2ccccc2P(C)(C)=O)n1 | 0.54 |
| O=C1NC(=O)C(c2ccccc2[N+](=O)[O-])=C1Nc1ccc(O)c(Cl)c1 | 0.67 |
| O=C(O)c1ccc(Nc2ncc3c(n2)-c2ccc(Cl)cc2C(c2c(F)cccc2F)=NC3)cc1 | 0.02 |
| CCN1CCN(Cc2ccc(Nc3ncc(F)c(-c4cc(F)c5nc(C)n(C(C)C)c5c4)n3)nc2)CC1 | 1.47 |
| Cc1cc(CN2CCN(c3c(Br)cnc4nc(-c5ccc(N6CCN(C)CC6)cc5)[nH]c34)CC2)no1 | 3.13 |

| Structure (SMILES) | thermal shift delta Tm [°C] |
| --- | --- |
| Cn1ncc(Cl)c1-c1cc(C(=O)N[C@H](CN)Cc2ccc(F)c(F)c2)oc1Cl | 1 |
| CCS(=O)(=O)Nc1ccc2c(c1)/C(=C(/Nc1ccc(CN3CCCCC3)cc1)c1ccccc1)C(=O)N2 [Hesperadin] | 0.03 |
| CC1(COc2ccc3c(c2)ncn3-c2ccc3cccc(N4CCC(N)CC4)c3n2)COC1 | 0.25 |
| Oc1cccc(-c2nc(N3CCOCC3)c3oc4ncccc4c3n2)c1 | 0.11 |
| O=C(O)c1ccc(-c2c[nH]c3ncc(-c4ccccc4)cc23)cc1C1CCCC1 | -1.42 |
| C[C@H](CN(C)C)Oc1nc(Nc2cc3cccc(Cl)c3cn2)cnc1C#N | 4.18 |
| CC(C)(C)c1nc(-c2ccc(NC(=O)Nc3cccc(C(F)(F)F)c3)c3ccccc23)c2c(N)nccn12 [kira6] | 1.52 |
| COc1ccc(COc2ccc(Cc3cnc(N)nc3N)cc2OC)cc1 | -0.01 |
| COc1cc(-c2cc(-c3ccc(N4CCNCC4)cc3)cnc2C)cc(OC)c1OC | 0.11 |
| CC(C)Nc1cc(-c2c[nH]c(C(=O)N[C@H](CO)c3cccc(Cl)c3)c2)c(Cl)cn1 | 1.24 |
| COc1c(C)c(C(=O)c2ccc(N)c(C(=O)O)c2)n2ccccc12 | 0.46 |
| CN(C)C/C=C/C(=O)Nc1cc2c(Nc3ccc(F)c(Cl)c3)ncnc2cc1O[C@H]1CCOC1 [Afatinib (BIBW2992)] | 2.17 |
| CN1CC[C@H](c2c(O)cc(O)c3c(=O)cc(-c4ccccc4Cl)oc23)[C@H](O)C1 [Flavopiridol (Alvocidib)] | 0.03 |
| CC(C)Oc1ccc(-c2nn([C@@H](C)c3oc4ccc(F)cc4c(=O)c3-c3cccc(F)c3)c3ncnc(N)c23)cc1F | 1.45 |
| N#Cc1ccc2ncnc(NCCc3ccccc3)c2c1 [Senexin A] | 0.42 |
| CN(C)C/C=C/C(=O)Nc1ccc(C(=O)Nc2cccc(Nc3ncc(Cl)c(-c4c[nH]c5ccccc45)n3)c2)cc1 | 3.99 |
| COc1cc2c(cc1OC)[C@@H]1C(=O)c3ccc4c(c3O[C@@H]1CO2)C=CC(C)(C)O4 [Deguelin] | 0.4 |
| CC(C)(C)c1cnc(CSc2cnc(NC(=O)C3CCNCC3)s2)o1 | 6.3 |
| CNC(=O)c1ccccc1Nc1cc(Nc2ccc(N3CCOCC3)cc2OC)ncc1C(F)(F)F | 0.58 |

Tested on: LOC_OS01G51400-cb002
Assay: as above
Conditions: 12.5 µM; protein concentration 2 µM
In short: as §1

| Structure (SMILES) | thermal shift delta Tm [°C] |
| --- | --- |
| COc1cc(C(=O)N2CCC(N3CCN(C)CC3)CC2)ccc1Nc1ncc2c(n1)N(C)c1ccccc1C(=O)N2C | -0.06 |
| Cc1nc(Nc2n[nH]c3c2CN(C(=O)N[C@H](CN(C)C)c2ccccc2)C3(C)C)c2sccc2n1 | 0.28 |
| CC(C)(C)c1cc(NC(=O)Nc2ccc(Oc3ccnc4[nH]c(=O)cnc34)cc2F)n(-c2ccccc2)n1 | 0.46 |
| CN1CC[C@H](c2c(O)cc(O)c3c(=O)cc(-c4ccccc4Cl)oc23)[C@H](O)C1 [Flavopiridol HCl] | 0.54 |
| CCC(=O)Nc1cccc(Oc2nc(Nc3ccc(N4CCN(C)CC4)cc3OC)ncc2Cl)c1 | 0.38 |
| N#CC(=C(/N)Sc1ccccc1N)/C(C#N)=C(\N)Sc1ccccc1N | 0.39 |
| Clc1ccc(C2(c3ccc(-c4cn[nH]c4)cc3)CCNCC2)cc1 | 0 |
| O=c1c(O)c(-c2cc(O)c(O)c(O)c2)oc2cc(O)cc(O)c12 [Myricetin] | 2.08 |
| CN1CCN(Cc2ccc(NC(=O)Nc3ccc(Oc4ccnc(N)n4)cc3)cc2C(F)(F)F)CC1 | 0.2 |
| CN1CCN(c2nc(C3=C(c4c[nH]c5ccccc45)C(=O)NC3=O)c3ccccc3n2)CC1 [Sotrastaurin] | 0.38 |
| O=C(c1ccc(/C=C/c2n[nH]c3ccccc23)cc1)N1CCNCC1 | 1.16 |
| N#CC1(c2ccc(NC(=O)c3cccnc3NCc3ccncc3)cc2)CCCC1 [Apatinib] | 0.33 |
| Cc1cc(O)c(-c2ccc([C@@H](C)CN)cc2)c2c1[nH]c(=O)c1sccc12 [OTS514 hydrochloride] | -0.1 |
| Oc1cc(O)cc(/C=C/c2ccc(O)c(O)c2)c1 [Piceatannol] | 0.39 |
| COc1cc(N2CCC(N(C)C)CC2)ccc1Nc1ncc(Cl)c(Nc2ccccc2P(C)(C)=O)n1 | 0.25 |
| O=C1NC(=O)C(c2ccccc2[N+](=O)[O-])=C1Nc1ccc(O)c(Cl)c1 | 0.04 |
| O=C(O)c1ccc(Nc2ncc3c(n2)-c2ccc(Cl)cc2C(c2c(F)cccc2F)=NC3)cc1 | -0.16 |
| CCN1CCN(Cc2ccc(Nc3ncc(F)c(-c4cc(F)c5nc(C)n(C(C)C)c5c4)n3)nc2)CC1 | 0.13 |
| Cc1cc(CN2CCN(c3c(Br)cnc4nc(-c5ccc(N6CCN(C)CC6)cc5)[nH]c34)CC2)no1 | 0.84 |

| Structure (SMILES) | thermal shift delta Tm [°C] |
| --- | --- |
| Cn1ncc(Cl)c1-c1cc(C(=O)N[C@H](CN)Cc2ccc(F)c(F)c2)oc1Cl | 0.44 |
| CCS(=O)(=O)Nc1ccc2c(c1)/C(=C(/Nc1ccc(CN3CCCCC3)cc1)c1ccccc1)C(=O)N2 [Hesperadin] | 0.3 |
| CC1(COc2ccc3c(c2)ncn3-c2ccc3cccc(N4CCC(N)CC4)c3n2)COC1 | 0.13 |
| Oc1cccc(-c2nc(N3CCOCC3)c3oc4ncccc4c3n2)c1 | 0.21 |
| O=C(O)c1ccc(-c2c[nH]c3ncc(-c4ccccc4)cc23)cc1C1CCCC1 | -0.58 |
| C[C@H](CN(C)C)Oc1nc(Nc2cc3cccc(Cl)c3cn2)cnc1C#N | 0.08 |
| CC(C)(C)c1nc(-c2ccc(NC(=O)Nc3cccc(C(F)(F)F)c3)c3ccccc23)c2c(N)nccn12 [kira6] | 0.79 |
| COc1ccc(COc2ccc(Cc3cnc(N)nc3N)cc2OC)cc1 | 0.2 |
| COc1cc(-c2cc(-c3ccc(N4CCNCC4)cc3)cnc2C)cc(OC)c1OC | -0.26 |
| CC(C)Nc1cc(-c2c[nH]c(C(=O)N[C@H](CO)c3cccc(Cl)c3)c2)c(Cl)cn1 | 0.12 |
| COc1c(C)c(C(=O)c2ccc(N)c(C(=O)O)c2)n2ccccc12 | 0.21 |
| CN(C)C/C=C/C(=O)Nc1cc2c(Nc3ccc(F)c(Cl)c3)ncnc2cc1O[C@H]1CCOC1 [Afatinib (BIBW2992)] | 0.41 |
| CN1CC[C@H](c2c(O)cc(O)c3c(=O)cc(-c4ccccc4Cl)oc23)[C@H](O)C1 [Flavopiridol (Alvocidib)] | -0.2 |
| CC(C)Oc1ccc(-c2nn([C@@H](C)c3oc4ccc(F)cc4c(=O)c3-c3cccc(F)c3)c3ncnc(N)c23)cc1F | 0.32 |
| N#Cc1ccc2ncnc(NCCc3ccccc3)c2c1 [Senexin A] | 0.41 |
| CN(C)C/C=C/C(=O)Nc1ccc(C(=O)Nc2cccc(Nc3ncc(Cl)c(-c4c[nH]c5ccccc45)n3)c2)cc1 | 1.75 |
| COc1cc2c(cc1OC)[C@@H]1C(=O)c3ccc4c(c3O[C@@H]1CO2)C=CC(C)(C)O4 [Deguelin] | -0.11 |
| CC(C)(C)c1cnc(CSc2cnc(NC(=O)C3CCNCC3)s2)o1 | 0.67 |
| CNC(=O)c1ccccc1Nc1cc(Nc2ccc(N3CCOCC3)cc2OC)ncc1C(F)(F)F | 0.74 |
